Test results taken from PubChem BioAssay (NCATS).
Values joined by “and” are separate entries in the source; they are usually repeats but may differ in a detail not shown here. Identical values can stand only once. Records with an inconclusive call do not appear. Where a structure was tested more than once in an assay, its records may differ in their call. Active and inactive are the calls of the source. Unless noted, calls follow the shape of the dose curve; as a rule, active = well fitted curve in the direction sought with a large enough effect; inconclusive = small, poorly fitted or top-dose-only effect, or another doubt; inactive = no such curve, though single readings can be large; an effect the other way counts as inactive or inconclusive.

How the values were obtained:
[1] = target: Cellular tumor antigen p53 (Homo sapiens) (UniProt P04637); assay: Primary qHTS for small molecule compounds that upregulate eGFP-tagged delta133p53alpha (in N-terminal) cells. (AID 2060322); conditions: NCI-H358 eGFP-delta133p53alpha fluorescence, 24 h; activation: hits give high values; also: nearly all actives have a fitted effect of over 75% in size; also: potency is read from the fitted curve at half-maximal effect;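 as to activation: series mostly up to about 56 µM; 0% = DMSO vehicle and 100% = reference activator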
In short: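 NCI-H358 cells pre-induced 24 h with 10 ng/ml doxycycline to express N-terminal eGFP-delta133p53alpha, then dosed 24 h at 37C without doxycycline; fixed, Hoechst-stained, GFP intensity by laser scanning cytometry, normalized to DMSO (0%) and 57.5 uM 5-azacytidine (100%).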

[2] = target: Aldehyde dehydrogenase, mitochondrial (Homo sapiens) (UniProt P05091); assay: qHTS for Inhibitors of the Aldehyde Dehydrogenase Family (ALDH2) Primary screen (AID 2061308);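 also: plate controls were vehicle for no effect and reference inhibitor for full effect; nearly all actives have a fitted effect of over 55% in size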
[3] = target: Retinaldehyde dehydrogenase 3 (Homo sapiens) (UniProt P47895); assay: qHTS for Inhibitors of the Aldehyde Dehydrogenase Family (ALDH1A3) Primary screen (AID 2061315);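 also: plate controls were DMSO vehicle for no effect and reference inhibitor for full effect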
[4] = BET inhibitor-based combinations targeting novel dependencies in MECOM-rearranged (r) AML: SET-2 cell line (AID 2202231); conditions: SET-2 AML cells viability, CellTiter-Glo luminescence, 48 h; viability: hits give low values, concentration not given here; also: nearly all actives have a fitted effect of over 35% in size; also: potency is read from the fitted curve at half-maximal effect;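 as to viability: plate controls were DMSO treated cells for no effect and wells without cells for full effect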
In short: (§1)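 Here, 11-point titrations of each agent were applied to 500 seeded cells and incubated 48 hr; CellTiter-Glo signal, scaled against DMSO and empty wells, was integrated as AUC, then Z-scored within the individual line.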

[5] = BET inhibitor-based combinations targeting novel dependencies in MECOM-rearranged (r) AML: OCI-AML3 cell line (AID 2202232); conditions: Potency: OCI-AML3 viability; also: nearly all actives have a fitted effect of over 35% in size; also: potency is read from the fitted curve at half-maximal effect
In short: as §1

[6] = BET inhibitor-based combinations targeting novel dependencies in MECOM-rearranged (r) AML: MV-4-11 cell line (AID 2202233); also: potency is read from the fitted curve at half-maximal effect; nearly all actives have a fitted effect of over 45% in size
In short: (§2)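 Normalized to DMSO and empty-well controls, the luminescence data from CellTiter-Glo after 48 hr drug exposure were fitted across 11 concentrations. Reported metrics are area under the dose-response curve and its Z-transformed form.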

[7] = BET inhibitor-based combinations targeting novel dependencies in MECOM-rearranged (r) AML: HNT-34 cell line (AID 2202234); also: nearly all actives have a fitted effect of over 35% in size; also: potency is read from the fitted curve at half-maximal effect
In short: as §2

[8] = BET inhibitor-based combinations targeting novel dependencies in MECOM-rearranged (r) AML: AML-191 cell line (AID 2202236; also: nearly all actives have a fitted effect of over 35% in size; also: potency is read from the fitted curve at half-maximal effect)
In short: as §1

[9] = BET inhibitor-based combinations targeting novel dependencies in MECOM-rearranged (r) AML: AML-194 cell line (AID 2202237; also: nearly all actives have a fitted effect of over 40% in size; also: potency is read from the fitted curve at half-maximal effect)
In short: as §1

[10] = target: Retinaldehyde dehydrogenase 3 (Homo sapiens) (UniProt P47895); assay: qHTS for Inhibitors of the Aldehyde Dehydrogenase Family (ALDH1A3) Validation screen (AID 2061312); also: % is scaled to controls: 0 for no effect and ±100 for the full control effect; nearly all actives have a fitted effect of over 45% in size
[11] = BET inhibitor-based combinations targeting novel dependencies in MECOM-rearranged (r) AML: UCSD-AML1 cell line (AID 2202235); also: nearly all actives have a fitted effect of over 40% in size; also: potency is read from the fitted curve at half-maximal effect
In short: as §2

[12] = target: Aldehyde dehydrogenase, mitochondrial (Homo sapiens) (UniProt P05091); assay: qHTS for Inhibitors of the Aldehyde Dehydrogenase Family (ALDH2) Validation screens (AID 2061302; active = well fitted inhibition curve with a large enough effect; title and protocol of this record describe different tests;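 also: plate controls were DMSO vehicle for no effect and maximal DPI positive control response for full effect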)
[13] = qHTS for Inhibitors of the Aldehyde Dehydrogenase Family (ALDH1A2, ALDH1A3, ALDH2, ALDH3A1) (AID 2061307); also: test system not described further here; potency is read from the fitted curve at half-maximal effect; nearly all actives have a fitted effect of over 50% in size
[14] = target: Retinaldehyde dehydrogenase 3 (Homo sapiens) (UniProt P47895); assay: qHTS for Inhibitors of the Aldehyde Dehydrogenase Family (ALDH1A3) Confirmatory screens (AID 2061311); also: potency is read from the fitted curve at half-maximal effect; nearly all actives have a fitted effect of over 60% in size
[15] = target: Retinal dehydrogenase 2 (Homo sapiens) (UniProt O94788); assay: qHTS for Inhibitors of the Aldehyde Dehydrogenase Family (ALDH1A2) Confirmation screens (AID 2061314); also: potency is read from the fitted curve at half-maximal effect; nearly all actives have a fitted effect of over 65% in size
[16] = target: Aldehyde dehydrogenase 1A1 (Homo sapiens) (UniProt P00352); assay: qHTS for Inhibitors of the Aldehyde Dehydrogenase Family (ALDH1A1) Confirmatory screens (AID 2061316); also: potency is read from the fitted curve at half-maximal effect; nearly all actives have a fitted effect of over 65% in size
[17] = target: Cellular tumor antigen p53 (Homo sapiens) (UniProt P04637); assay: Primary qHTS for small molecule compounds that upregulate eGFP-tagged delta133p53alpha (in C-terminal) cells. (AID 2060324); also: potency is read from the fitted curve at half-maximal effect
In short: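 NCI-H358 cells with doxycycline-inducible D133p53a-eGFP (C-terminal tag), pre-induced 24 h with 100 ng/ml doxycycline, plated 800/well in doxycycline-free medium and treated 24 h at 37 °C with compound titrations. Cells were then fixed and Hoechst-stained, and GFP intensity was read by laser scanning cytometry.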

Cellular tumor antigen p53 (Homo sapiens), sequence (P04637 whole entry, looked up): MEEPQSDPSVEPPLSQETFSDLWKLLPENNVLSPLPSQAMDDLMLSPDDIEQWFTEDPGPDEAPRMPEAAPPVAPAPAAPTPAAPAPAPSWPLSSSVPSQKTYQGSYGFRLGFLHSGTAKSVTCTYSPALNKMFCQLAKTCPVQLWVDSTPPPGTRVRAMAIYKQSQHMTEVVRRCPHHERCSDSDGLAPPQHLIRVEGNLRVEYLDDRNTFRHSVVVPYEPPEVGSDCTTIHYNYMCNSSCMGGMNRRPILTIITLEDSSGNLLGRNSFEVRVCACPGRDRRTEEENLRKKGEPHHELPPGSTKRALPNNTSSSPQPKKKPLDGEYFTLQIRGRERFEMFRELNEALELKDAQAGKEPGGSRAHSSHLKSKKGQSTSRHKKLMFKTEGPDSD

Cc1cc(Nc2ncc(Cl)c(Nc3ccccc3S(=O)(=O)C(C)C)n2)c(OC(C)C)cc1C1CCNCC1
active: Potency [1] 7.57 µM | Potency [4] 23.5 µM | Potency [5] 9.34 µM | Potency [6] 4680 nM | Potency [7] 6.61 µM | Potency [8] 16.6 µM | Potency [9] 9.34 µM
inactive: activation [1] 21.6% | Potency [2] | Potency [3]

COc1ccc(C2CC(c3ccccc3)=NN2c2ccc(S(N)(=O)=O)cc2)cc1 (stereo unspecified)
inactive: activation [1] -16.2% | Potency [2] | Potency [10] | Potency [3] | viability [4] 112% | Potency [11] | Potency [8] | Potency [9]
active: Potency [1] 21.7 µM

COc1cc2nccc(Oc3ccc(NC(=O)C4(C(=O)Nc5ccc(F)cc5)CC4)cc3)c2cc1OC
active: Potency [1] 38.5 µM | Potency [6] 16.6 nM | Potency [7] 2.95 µM
inactive: activation [1] 11.6% | Potency [2] | Potency [3]

Cc1ccc(NC(=O)C2(c3ccc4c(c3)OC(F)(F)O4)CC2)nc1-c1cccc(C(=O)O)c1
active: Potency [1] 0.153 µM
inactive: activation [1] -10.5% | Potency [2] | Potency [10] | Potency [3] | viability [4] 94.8% | Potency [5] | Potency [7] | Potency [11] | Potency [8] | Potency [9]

O=C1Cc2cc(CCN3CCN(c4nsc5ccccc45)CC3)c(Cl)cc2N1
active: Potency [1] 27.6 µM
inactive: activation [1] -69% | Potency [12] | Potency [2] | Potency [3]

Cc1nc2c(-c3cnc(N)nc3)nc(N3CCOCC3)nc2n1C(C)C
inactive: activation [1] 14.3% | Potency [2] | Potency [3]
active: Potency [1] 9.66 µM | Potency [6] 296 nM

O=C(Nc1ccc([N+](=O)[O-])cc1Cl)c1cc(Cl)ccc1O
inactive: activation [1] 122% and -83.1% | Potency [12]
active: Potency [1] 4.26 µM | Potency [5] 1.66 µM | Potency [6] 4170 nM | Potency [7] 1.05 µM | Potency [8] 1.05 µM | Potency [9] 1.48 µM

Cc1coc2c1C(=O)C(=O)c1c-2ccc2c(C)cccc12
inactive: activation [1] 9.22%
active: Potency [1] 13.5 µM | Potency [13] 4.49 µM | Potency [14] 12.7 µM | Potency [15] 11.3 µM | Potency [16] 3.57 µM

CNC(=O)CN1CCC(Oc2cc3c(Nc4cccc(Cl)c4F)ncnc3cc2OC)CC1
inactive: activation [1] 14.3% | Potency [2] | Potency [3] | viability [4] 107% | Potency [8] | Potency [9]
active: Potency [1] 13.7 µM | Potency [7] 16.6 µM | Potency [11] 20.9 µM

Cn1c2ccccc2c2c3c(c4c5ccccc5n(CCC#N)c4c21)CNC3=O
active: Potency [1] 16.9 µM | Potency [6] 417 nM | Potency [7] 3.32 µM | Potency [11] 8.33 µM | Potency [9] 4.68 µM
inactive: activation [1] -13.5% | Potency [2] | Potency [3]

Cc1cc(Nc2nc(N[C@@H](C)c3ncc(F)cn3)ncc2Cl)n[nH]1
inactive: activation [1] -0.181% and 24.8% | Potency [2] | Potency [10] | Potency [3]
active: Potency [1] 21.7 µM | Potency [4] 1.48 µM | Potency [5] 1.32 µM | Potency [7] 2.63 µM | Potency [8] 0.132 µM

CS(=O)c1ccc(-c2nc(-c3ccc(F)cc3)c(-c3ccncc3)[nH]2)cc1 (stereo unspecified)
active: Potency [1] 49.8 µM
inactive: activation [1] -3.57% | Potency [2] | Potency [3] | Potency [5] | Potency [9]

COc1ccc(-c2cc3nccn3c(Nc3ncccc3C(N)=O)n2)cc1OC
inactive: Potency [3]

O=C(O)COCCN1CCN(C(c2ccccc2)c2ccc(Cl)cc2)CC1 (stereo unspecified)
inactive: activation [1] 0.565% and 21.7% and -7.29% | Potency [17] | Potency [12]

CC(N)(Cc1ccc(O)c(O)c1)C(=O)O (stereo unspecified)
inactive: activation [1] -16.9% | Potency [17] | Potency [12]

CCNC(=O)[C@H]1O[C@@H](n2cnc3c(N)nc(NCCc4ccc(CCC(=O)O)cc4)nc32)[C@H](O)C1O (stereo partly specified)
inactive: activation [1] -0.799% | Potency [17] | Potency [12]

O=C(CCc1ccncc1)NNC(=O)N1Cc2ccccc2Oc2ccc(Cl)cc21
inactive: activation [1] -9.58% | Potency [17] | Potency [12]

COc1ccc(CCN(C)CCc2ccc(OC)c(OC)c2)cc1OC
inactive: activation [1] -16.8% | Potency [17] | Potency [12]

COc1ccccc1N1CCN(CCN(C(=O)c2ccc(F)cc2)c2ccccn2)CC1
inactive: activation [1] 5.52% | Potency [17] | Potency [12]

[N-]=[N+]=Nc1ccc(C(=O)CSC[C@H](NC(=O)CC[C@H](N)C(=O)O)C(=O)NCC(=O)O)cc1
inactive: activation [1] -38.2% | Potency [17] | Potency [12]

CC(=O)Oc1cc(C(C)C)c(OCCN(C)C)cc1C
inactive: activation [1] -0.837% and 6.26% | Potency [17] | Potency [12]

CCCCCC[C@@H]([C@@H](C)O)n1cnc2c(N)ncnc21
inactive: activation [1] -41.6% | Potency [17] | Potency [12]

NC[C@@H]1O[C@H](C23CC4CC(CC(C4)C2)C3)Cc2c1ccc(O)c2O
inactive: activation [1] 44.4% | Potency [12]
active: Potency [17] 23.9 µM

NC(Cc1cccc(-c2ccccc2CP(=O)(O)O)c1)C(=O)O (stereo unspecified)
inactive: activation [1] 5.19% | Potency [17] | Potency [12]

COc1cc2c(CCNC(C)=O)c[nH]c2cc1O
inactive: activation [1] -10.8% | Potency [17] | Potency [12]

CCCn1c(=O)c2[nH]c(-c3ccc(S(=O)(=O)O)cc3)nc2n(CCC)c1=O
inactive: activation [1] -6.22% | Potency [17] | Potency [12]

CCN(CC)CCNC(=O)c1ccc(NS(C)(=O)=O)cc1
inactive: activation [1] -1.7% | Potency [17] | Potency [12]

C#CCN(C)CCCOc1ccc(Cl)cc1Cl
inactive: activation [1] -2.51% and -6.18% | Potency [17] | Potency [12]

CC(CN1c2ccccc2Sc2ccccc21)N(C)C (stereo unspecified)
inactive: activation [1] -20.9% and -2.49% | Potency [17] | Potency [12]

O=c1cc(O)cc(/C=C/c2ccc(O)c(O)c2)o1
inactive: activation [1] -54.7% | Potency [17] | Potency [12]

COc1ccccc1CN[C@@H]1CCCN[C@@H]1c1ccccc1
inactive: activation [1] -89.1% | Potency [17] | Potency [12]

NO
inactive: activation [1] -15.6% | Potency [17] | Potency [12]

CCCCOc1cc(CC2CNC(=O)N2)ccc1OC (stereo unspecified)
inactive: activation [1] -11.2% | Potency [17] | Potency [12]

COc1ccc2c(c1OC)C(=O)O[C@@H]2[C@H]1c2c(cc3c(c2OC)OCO3)CCN1C
active: Potency [1] 21.9 µM
inactive: Potency [17] | Potency [12]

CCCCCCCCCCCCCCCCCCN(CCCCCCCCCCCCCCCCCC)CCCN(CCO)CCO
inactive: activation [1] -13.9% | Potency [17] | Potency [12]

CCCCCCCCCCCCCCCCCC(=O)OC(CC(=O)O)C[N+](C)(C)C (stereo unspecified)
inactive: activation [1] -37.9% | Potency [17] | Potency [12]

N=C(N)SCCc1cnc[nH]1
inactive: activation [1] -28.5% | Potency [17] | Potency [12]

NC1CCN(O)C1=O (stereo unspecified)
inactive: activation [1] -20% | Potency [17] | Potency [12]

CNCC(O)c1ccc(O)c(O)c1 (stereo unspecified)
inactive: activation [1] 7.34% | Potency [17] | Potency [12]

CN1CCc2cc(NC(=O)Nc3cccnc3)ccc21
inactive: activation [1] -9.58% | Potency [17] | Potency [12]

N[C@@H](CS(=O)O)C(=O)O
inactive: activation [1] -27.4% | Potency [17] | Potency [12]

COc1cc(C(=O)OCCCN2CCCN(CCCOC(=O)c3cc(OC)c(OC)c(OC)c3)CC2)cc(OC)c1OC
inactive: activation [1] -3.95% and -82% | Potency [17] | Potency [12]

COC(=O)[C@H]1[C@H]2C[C@H]3c4[nH]c5ccccc5c4CCN3C[C@H]2CC[C@@H]1O
inactive: activation [1] -1.08% | Potency [17] | Potency [12]

CCCCCCCCCC[Si](C)(C)CCC(=O)NC(Cc1ccc(C)cc1)c1ccccc1 (stereo unspecified)
inactive: activation [1] -9.05% | Potency [17] | Potency [12]

COc1ccc(NC(=O)c2ccc(-c3ccc(-c4noc(C)n4)cc3C)cc2)cc1N1CCN(C)CC1
inactive: activation [1] -47.1% | Potency [17] | Potency [12]

CCC1(O)CC2CN(CCc3c([nH]c4ccccc34)[C@@](C(=O)OC)(c3cc4c(cc3OC)N(C=O)C3[C@]45CCN4CC=C[C@@](CC)([C@@H](OC(C)=O)[C@]3(O)C(=O)OC)[C@H]45)C2)C1 (stereo partly specified)
inactive: activation [1] 32.1% | Potency [17] | Potency [12]

Oc1cc2c(c(Cl)c1O)CCNCC2c1ccccc1 (stereo unspecified)
inactive: activation [1] -28% | Potency [17] | Potency [12]

CCOC(=O)C1=C(C)NC(C)=C(C(=O)OC)C1c1cccc([N+](=O)[O-])c1 (stereo unspecified)
inactive: activation [1] -7.72% | Potency [17] | Potency [12]

CCc1c(C)[nH]c2c1C(=O)C(CN1CCOCC1)CC2 (stereo unspecified)
inactive: activation [1] 4.18% and -34.4% | Potency [17] | Potency [12]
